USP28 block = inhibitors of human USP28 deubiquitinase. AID 1645857, 2021. actives 3% (n = 47,000). Ubiquitin carboxyl-terminal hydrolase 28 (Homo sapiens), Q96RU2. inhibition, % at 25 µM. purified USP28, Ub-rhodamine cleavage fluorescence, 30 min
OTUD3 inh = inhibitors of human OTUD3 deubiquitinase; OTU domain-containing protein 3 (Homo sapiens), Q5T2D3; inhibition, % at 25 µM; purified OTUD3, Ub-rhodamine fluorescence, 2 h; actives 0.7% (n = 47,000)
Target sequence (Q5T2D3 whole entry, looked up, the tested form may be a part): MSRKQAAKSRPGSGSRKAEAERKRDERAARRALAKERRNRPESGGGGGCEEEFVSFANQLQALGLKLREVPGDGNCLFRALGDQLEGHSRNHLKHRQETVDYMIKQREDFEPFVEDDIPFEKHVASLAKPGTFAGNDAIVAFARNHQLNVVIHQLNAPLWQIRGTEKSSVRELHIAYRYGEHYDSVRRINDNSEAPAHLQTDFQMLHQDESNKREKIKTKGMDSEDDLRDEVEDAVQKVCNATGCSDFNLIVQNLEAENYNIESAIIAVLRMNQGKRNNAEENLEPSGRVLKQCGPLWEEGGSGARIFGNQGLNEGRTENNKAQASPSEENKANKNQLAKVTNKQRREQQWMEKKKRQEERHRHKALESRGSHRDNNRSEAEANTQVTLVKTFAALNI
USP17 inh = inhibitors of human USP17 deubiquitinase | AID 1645855, 2021 | inhibition, % at 50 µM | purified USP17, Ub-rhodamine cleavage fluorescence, 3 h | actives 6.5% (n = 47,000)
USP30 inh = inhibitors of human USP30 deubiquitinase; AID 1645860, 2021; purified USP30, Ub-rhodamine cleavage fluorescence; actives 5.3% (n = 47,000); inhibition, % at 25 µM
Hits are given with their value; – = inactive; · = no result given. Compounds with a hit are over-represented: about 12% of the library has one in this group of screens. Rule as the data show it: active = inhibition above about 30%; inactive = the rest.

SMILES | USP28 block | OTUD3 inh | USP17 inh | USP30 inh
COc1ccc(CC(C#N)(C(=O)NC2CCCCC2)c2nc3ccccc3[nH]2)cc1 (centres undefined) | – | – | – | –
COc1ccc(NC(=O)CCCC(=O)c2ccccc2)c(OC)c1 | – | – | – | –
Cc1cc(=O)n2c(n1)NC(N1CCCCC1)=NC2c1ccc(Cl)cc1 (centres undefined) | – | – | – | –
O=C(CCn1nnc2ccccc21)N1C[C@@H](O)[C@H](N2CCCC2)C1 | – | – | – | –
COc1cccc([C@@H]2c3c(C)nn(C)c3NC(=O)[C@H]2NC(=O)c2ccc(Cl)cc2)c1 | 35 | – | – | –
c1ccc2c(Cc3nc(-c4ccncc4)no3)cccc2c1 | 85 | – | – | –
O=C(NCc1ccc(-c2nc3cnccc3o2)cc1)c1ccccc1F | – | – | 68 | –
Cc1noc(C)c1CSCc1cc(F)cc2c1OC(c1ccccc1)OC2 (centres undefined) | – | – | – | –
Cc1cc2c(=O)n(C)c(=O)n(CC(=O)N3CCOCC3)c2s1 | – | – | – | –
O=C1c2[nH]nc(-c3ccccc3O)c2C(c2ccc(F)cc2)N1Cc1ccco1 (centres undefined) | 52 | – | 39 | 52
CCCCNC(=O)c1ccc(Nc2cc(C)nc3nc(-c4cccnc4)nn23)cc1 | – | – | – | 47
Cc1cccc(NCc2cc(=O)n3cc(C)ccc3n2)c1 | – | – | 46.3 | –
COc1ccc(-c2nc3cc(C(F)(F)F)ccc3n3ccnc23)cc1 | – | – | – | –
CCOC(=O)c1ccc(NC(=O)COc2cccc3c2CCN(CC)C3=O)cc1 | 69.1 | – | – | –
COCCCn1c(C(=O)Nc2cccc(OC)c2)cc2c(=O)n3cccc(C)c3nc21 | – | – | – | –
O=C(CCCC1=NS(=O)(=O)c2ccccc2N1)Nc1ccc(Cl)c(Cl)c1 | – | – | 34 | –
Cc1nc2ccc(Cl)cn2c(=O)c1NC(=O)COc1ccccc1 | – | – | – | –
CC(=O)Nc1ccc(C2=CSC3=NS(=O)(=O)CCN23)cc1 | – | – | – | 31.6
CC(C)CC1Nc2ccc(C(=O)NCCCN3CCCC3)cc2NC1=O (centres undefined) | – | – | 38 | –
Cc1nnc(NCCO)c2c1nnn2Cc1ccccc1Cl | – | – | – | –
CCOc1ccccc1NC(=O)Cn1c(=O)n(CCC(=O)NCc2ccc3c(c2)OCO3)c(=O)c2sccc21 | · | – | 60 | ·
Cc1ccc(-c2cc(C(=O)NCCC3=CCCCC3)c3ccccc3n2)o1 | – | – | – | –
Cc1ccc2c(c1)[nH]c1c(=O)n(Cc3cccnc3)cnc12 | – | – | 31 | –
O=C(CSc1nnnn1-c1ccccc1)Nc1ccccc1 | – | – | 51 | 46
O=C(CSc1ccc(-c2cccc([N+](=O)[O-])c2)nn1)Nc1cccc(F)c1 | 40 | – | 79 | 45
SMILES | USP28 block | OTUD3 inh | USP17 inh | USP30 inh
Cc1ccc(NC(=O)CSc2nnc(Cc3cccc4ccccc34)n2C)c(C)c1 | 48.9 | – | 38.8 | –
Cc1ccc(NC(=O)Cn2c(Nc3cccc(C)c3)nc(C)cc2=O)cc1 | – | – | 35.8 | 57.9
Cc1cnc(-c2nccnc2C2CCCN(C(=O)c3ccccc3)C2)[nH]1 (centres undefined) | – | – | – | –
COc1cccc(NC(=O)Cn2cnc(NC(=O)c3ccccc3)n2)c1 | – | – | – | –
NCC(=O)N1CCCC2(Cc3ccccc3CN2S(=O)(=O)c2ccccc2)C1 (centres undefined) | – | – | – | 44
O=C1COc2ccc(C(=O)NCc3ccc4c(c3)OCO4)cc2N1 | – | – | – | –
COc1ccc2c(c1)CCc1c-2n[nH]c1C(=O)N1CCN(c2ncccn2)CC1 | – | – | – | –
CCN(C(=O)Cc1ccccc1OC)c1nc2c(s1)CCc1occc1-2 | – | – | 37 | –
Cn1cc(S(=O)(=O)N2CCCCCC2)cc1C(=O)Nc1cccc(F)c1 | – | – | – | –
O=C(CC(c1cccc(F)c1)n1cccc1)Nc1ccc(F)c(Cl)c1 (centres undefined) | – | – | 46.0 | 35.5
Cn1c(=O)cc(C(=O)Nc2cc(C(F)(F)F)cc(C(F)(F)F)c2)[nH]c1=O | – | – | – | 36
COc1ccc2ncc3c(-c4ccc(C)cc4)nn(-c4ccc(F)cc4)c3c2c1 | – | – | 57 | –
CC1=CC(=O)CC(C)(C)C1(O)/C=C/C(C)=C\C(=O)O (centres undefined) | – | – | – | –
CC(C)C(=O)Nc1ccc(N2CCN(Cc3ccc(F)cc3)C2=O)nc1 | – | – | 62 | –
CCCCc1nc(SCC(=O)Nc2ccc(OC)cc2)c2c3c(sc2n1)COC(C)(C)C3 | – | – | – | –
O=C1CN(C(=O)COC(=O)CCCN2C(=O)c3cccc4cccc(c34)C2=O)c2ccccc2N1 | 46 | – | 62 | 49
Cc1ccc(NC(=O)c2cccc(-n3cnnn3)c2)cc1 | – | – | – | –

Bioassay records as filed in PubChem.
